Compounds with a hit are over-represented: about 18% of the library has one in this group of screens.
TDP1 cell noCPT – qHTS for Inhibitors of human tyrosyl-DNA phosphodiesterase 1 (TDP1): qHTS in cells in absence of CPT; DT40 Tdp1-/- hTDP1 cells, no CPT, ATP luminescence, 48 h; 420,000 compounds, 15% hits; Potency, µM (top dose mostly 46.2 µM), without a hit: at the top dose activity change, negative = growth inhibition, most hits filed as inhibitors; note: potency is the fitted concentration of half-maximal effect; nearly all actives have a fitted effect of over 55% in size
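Luminescent ATP content (CellTiter-Glo) served as the growth readout. Knockout chicken DT40 cells expressing human TDP1 were exposed to compounds without camptothecin for a minimum 48 hr at 37 °C.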
VP16 counter – counter-screen for ROR gamma inhibitors: Gal4-VP16 reporter | Drosophila S2 Gal4-VP16 UAS-luciferase, luminescence, 20 h | Potency, µM (series often up to 53.6 µM), without a hit: at the top dose activity, negative = inhibition, most hits filed as inhibitors | 310,000 compounds, 3.5% hits | AID 2546;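 note: Gal4-VP16 expression switched on by copper sulfate through the metallothionein promoter; potency is the fitted concentration of half-maximal effect; nearly all actives have a fitted effect of over 50% in size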
LDHA block – LDHA (human) enzyme inhibition | P00338 | activity change, % (values are at about 110 or 230 µM) | purified LDHA, NADH/diaphorase-resazurin fluorescence; active compounds read low | 480,000 compounds, 0.15% hits; in the data active = activity change below about -30%; inconclusive = mostly about -25% to -30%;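 note: plate controls were DMSO wells for no effect and wells without enzyme for full effect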
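Remaining NADH was detected by diaphorase (0.133 mg/mL) converting 37 µM resazurin to fluorescent resorufin, read at 0 and 20 minutes. The preceding 5-minute room-temperature reaction used 2 nM LDHA, 0.2 mM sodium pyruvate and 0.06 mM NADH at pH 7.4.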
TDP1 cell CPT – DT40-hTDP1 cell growth loss with CPT; Potency, µM (titrated, usually from 46.2 µM), for the others: top-dose activity change, negative = growth inhibition, usual class: inhibitors; 420,000 compounds, 12% hits; chicken DT40 Tdp1-/-;hTDP1 cells + 20 nM CPT, ATP luminescence, 48 h; note: potency is the fitted concentration of half-maximal effect; nearly all actives have a fitted effect of over 55% in size
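Cell growth measured by CellTiter-Glo luminescence after a minimum 48 h, 37 C compound exposure with 20 nM CPT in Tdp1-knockout DT40 cells stably expressing hTDP1, seeded 400/well; qHTS titration format.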
RORgamma inh – ROR gamma (mouse) transcription inhibition. P51450. Drosophila S2 Gal4-RORgamma UAS-luciferase reporter, 20 h. Potency, µM (highest dose often 53.6 µM), without a hit: top-dose activity change, negative = inhibition, usual class: inhibitors. 310,000 compounds, 5.4% hits; note: potency is the fitted concentration of half-maximal effect; nearly all actives have a fitted effect of over 60% in size
Target sequence (P51450 whole entry, looked up, the tested form may be a part): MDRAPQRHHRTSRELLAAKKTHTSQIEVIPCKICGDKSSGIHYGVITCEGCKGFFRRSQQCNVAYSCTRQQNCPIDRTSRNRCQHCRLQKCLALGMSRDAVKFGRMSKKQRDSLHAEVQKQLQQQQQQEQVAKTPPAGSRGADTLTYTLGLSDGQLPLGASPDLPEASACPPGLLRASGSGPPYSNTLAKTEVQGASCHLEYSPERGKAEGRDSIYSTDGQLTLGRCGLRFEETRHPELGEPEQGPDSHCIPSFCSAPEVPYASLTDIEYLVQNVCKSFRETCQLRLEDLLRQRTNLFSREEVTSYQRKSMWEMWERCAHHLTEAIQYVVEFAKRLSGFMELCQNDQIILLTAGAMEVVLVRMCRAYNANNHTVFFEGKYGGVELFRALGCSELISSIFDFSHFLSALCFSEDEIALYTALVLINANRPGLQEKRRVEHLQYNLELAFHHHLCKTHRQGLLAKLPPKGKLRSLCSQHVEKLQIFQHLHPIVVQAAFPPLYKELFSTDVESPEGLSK
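Luminescence from a UAS-regulated Photinus luciferase reporter in stably transfected Drosophila Schneider cells is measured; decreased signal marks ROR gamma inhibition. Fusion expression is induced by 700 uM copper sulfate for 20 hr.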
IL1B secr inh – blocks inflammasome-driven IL-1 beta release; 360,000 compounds, 4.7% hits; AID 743279; activity change, % at 57.5 µM; THP-1 LPS/ATP IL-1B secretion, AlphaLISA, 16 h; active compounds read low; in the data active = activity change below about -50%; inconclusive = mostly about -30% to -49%
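Secreted IL-1B measured by AlphaLISA bead assay after 16 h compound exposure of THP-1 cells; compounds (final up to 57.5 uM) added 1 h before LPS (250 ng/mL) and ATP (1.25 mM) stimulation; lower signal means less secretion.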
* marks the source's active call; other numbers are inactive results; ? = inconclusive; . = no result shown; [ ] = remark or other dose. Unless noted, calls come from the whole dose curve; as a rule, active = well fitted curve in the direction sought with a large enough effect; inconclusive = small, poorly fitted or top-dose-only effect, or another doubt; inactive = no such curve, though single readings can be large; an effect the other way counts as inactive or inconclusive. Unless noted, % is set by controls: 0 for no effect and ±100 for the full control effect.

SMILES	TDP1 cell noCPT	VP16 counter	LDHA block	TDP1 cell CPT	RORgamma inh	IL1B secr inh
COC(=O)c1cnn(-c2ccc(F)cc2F)c1/C=N/NC(=S)NC(C)(C)C	?	?	-0.9	?	1.26µM*	33.8
O=C1CN(C(=O)c2ccc(S(=O)(=O)N3CCCC3)cc2)C(c2ccccc2)c2cc(Br)ccc2N1 (stereo unspecified)	?	.	1.7	14.6µM*	.	.
CCc1ccc(-n2c(CSc3nnnn3-c3ccccc3)nc3ccccc3c2=O)cc1	18.4µM*	5.2%	-3.9	?	-0.5%	4.3
Cc1ccc(CN2CCSc3ccc(C(=O)Nc4ccc(Cl)cc4)cc32)cc1	?	.	-5.6	23.1µM*	.	.
CCOC(=O)/C=c1\s/c(=C\c2c(OC)ccc3ccccc23)c(=O)n1CC(=O)NCC1CCCO1 (stereo unspecified)	20.6µM*	-1.4%	5.1	?	-7.8%	31.4
CCNC(=O)NC(=O)CN(C)Cc1ccc(C2CC2C)o1 (stereo unspecified)	.	.	2.3	.	.	.
COc1ccc(OC)c(C2C(C#N)=C(N)Oc3cc(N)ccc32)c1 (stereo unspecified)	?	2.3%	-1.1	?	11.2%	-7.4
COc1ccc(N2CCN(C(=O)COC(=O)c3oc4ccccc4c3C)CC2)cc1	16.4µM*	.	-0.1	20.6µM*	.	4.8
CCN1C/C(=N\S(=O)(=O)/N=C2\CN(CC)C(=O)N2CC)N(CC)C1=O	14.9%	-6.7%	-2.1	-7.4%	10µM*	19.4
O=C(Nc1ccn(CCCNCC2CCCCC2)c(=O)n1)OCc1ccccc1	?	.	-10.1	?	.	-21.3
Cc1ccc(Cn2ncc3c(N4CCN(CC#N)CC4)ncnc32)cc1	?	-5.8%	0.6	-15.5%	35.1%	-15.2
O=C(O)CCc1nn2c3ccccc3n(CCOc3ccccc3Cl)c2nc1=O	.	.	5.3	.	.	.
Cc1ccc(S(=O)(=O)N2C[C@@H]3[C@H]4CC[C@H](C4)[C@@H]3[C@@H](C)[C@H]2c2ccco2)cc1	14.6µM*	.	1.5	14.6µM*	.	44.6
COc1ccc(/C=N\NC(=O)c2ccccc2Br)cc1COc1c(F)c(F)cc(F)c1F	16.4µM*	?	0.0	?	?	-24.7
COc1ccc(C(NC(=O)CC(C)C)c2c(O)ccc3ccccc23)cc1 (stereo unspecified)	?	-4.6%	1.6	?	33.0%	-15.2
Cc1c2c(nc3ccccc13)CCC(C)C2 (stereo unspecified)	-20.8%	-22.9%	-8.4	15.5%	11.2µM*	5.8
S=C(Nc1ccc2nsnc2c1)NC1CCCCC1	?	5.01µM*	31.7	?	2.51µM*	-15.3
CN1CCN(C(=O)CCN2C(=O)/C(=C/c3cccc(Br)c3)SC2=S)CC1	11.6µM*	-14.5%	15.5	?	15.8µM*	-76.0*
Cc1cc(Nc2ccccc2)c2c([N+](=O)[O-])cc(C)c(C)c2n1	23.1µM*	-11.0%	0.3	9.2µM*	-1.4%	-4.4
CNC(=S)N/N=C/c1ccc(-c2cccc(C(=O)O)c2)o1	8.2µM*	?	-4.9	9.2µM*	7.08µM*	19.1
CCCC(=O)NC(c1ccc(OC)cc1)c1c(O)ccc2ccccc12 (stereo unspecified)	23.1µM*	5.6%	8.7	?	1.6%	-58.2*
COc1ccc(CNn2c(-c3cccs3)nc3ccccc3c2=O)cc1OC	10.3µM*	-16.2%	-7.5	7.31µM*	32.0%	-78.5*
CC/C(=N\O)c1cccs1	.	.	-2.3	.	.	.
O=C(C[C@@H]1CC[C@@H]2[C@H](COC[C@@H](O)CN2Cc2cc(F)ccc2F)O1)NCc1ccc(F)cc1	?	.	-8.3	?	.	-4.8
Cc1ccc(OCC(=O)N/N=C\c2ccc(-c3cccc(C(=O)O)c3)o2)c(C)c1	-19.5%	-11.8%	0.3	-9.1%	22.2%	0.0
SMILES	TDP1 cell noCPT	VP16 counter	LDHA block	TDP1 cell CPT	RORgamma inh	IL1B secr inh
CCC(=O)Nc1nc2ccc(CC(=O)N3CCN(c4ccc(F)cc4)CC3)cc2s1	.	.	1.2	.	.	.
CCOC(=O)C1CCCC12Nc1cccc3cccc(c13)N2 (stereo unspecified)	14.6µM*	.	4.5	18.4µM*	.	-10.7
O=S(Cc1ccc(Br)cc1)Cc1nnc(SCc2ccc(Br)cc2)n1-c1ccccc1 (stereo unspecified)	10.3µM*	-20.9%	2.5	11.6µM*	?	-58.2*
CCN(CC)S(=O)(=O)c1cccc(-c2n[nH]c(=S)n2C)c1	-12.0%	-3.9%[10 µM]	-6.7	12.3%	?	-9.2
Cc1ccc(NS(=O)(=O)c2ccc(-c3cnc(C4CC4)o3)cc2)cc1N(C)C	0.731µM*	.	2.7	1.03µM*	.	.
Cc1ncc(CO)c(/C=N/N=C/c2ccccc2O)c1O	-11.5%	17.9%	-4.2	-15.0%	3.5%	-11.3
Cc1[nH]c2ccc(C(=O)N3CCC(C(=O)NCC(C)(C)CN(C)C)CC3)cc2c1C	.	.	-1.4	.	.	.
Cc1ccc(C)c(NC(=O)CCc2nc3cccnc3n2Cc2cccs2)c1	20.6µM*	.	-1.4	18.4µM*	.	.
CCn1nc(C(=O)N(C)Cc2ccccc2N2CCCC2)c2ccccc2c1=O	.	.	7.4	.	.	.
CN(CC(=O)NC(C)(C)C)Cc1ccc(C#N)cc1	.	.	1.8	.	.	.
CCOc1ccc(N2C(=O)CC(Cc3ccc(Br)cc3)C2=O)cc1 (stereo unspecified)	-25.8%	.	-0.3	-16.3%	.	-7.1
CCN(Cc1ccccc1)C(c1ccccn1)c1nnnn1C1CCCCC1 (stereo unspecified)	?	-6.1%	-0.9	?	-8.9%	-11.4
CN(C)c1nc2ncn(Cc3ccccc3)c2c(=O)[nH]1	28.4%	-13.8%	-3.3	-1.6%	-5.7%	1.9
CC(C)c1nc(C(=O)N2CCOc3ccc(CN4CCN(c5ccccn5)CC4)cc3C2)cs1	14.6µM*	.	.	-17.6%[9.04 µM]	.	.
O=C(CSc1nc2ccccc2o1)N1CCN(CC(=O)N2CCCC2)CC1	.	.	5.1	.	.	.
CC1(C)CC(=O)C2=C(C1)OC(N)=C(C#N)C2c1ccco1 (stereo unspecified)	.	.	-1.9	.	.	.
O=C(Nc1ncc(Cc2cccc(C(F)(F)F)c2)s1)C1=Cc2ccccc2OC1	.	.	-2.9	.	.	.
CCOC(=O)/C=c1\s/c(=C\c2ccc(C(=O)OC)cc2)c(=O)n1CC(=O)Nc1ccccc1	?	-20.1%	-2.3	16.4µM*	-1.4%	3.2
O=C(Nc1ccn(CCCN2CCN(Cc3ccc(F)cc3)CC2)c(=O)n1)OCc1ccccc1	14.6µM*	.	-3.3	20.6µM*	.	-10.0
COc1ccc(-c2nnc(C3CCN(C(=O)c4ccccc4F)CC3)o2)cc1	4.61µM*	.	-11.5	5.17µM*	.	.
Cc1ccc(N2NC3(CCCC(C)C3)NC2=S)cc1C (stereo unspecified)	.	.	6.7	.	.	.
CC#CCN1C=C(C(=O)OCC)C(C)N(Cc2ccc(Br)cc2)S1(=O)=O (stereo unspecified)	23.1µM*	.	1.7	18.4µM*	.	-13.3
